{
  "source": "PubChem BioAssay (NCATS)",
  "key": {"[1]": {"assay": "Primary qHTS for inhibitors of nuclear receptor binding SET domain protein 2 (NSD2) in an isogenic RCH-ACV NSD2 p.E1099K mutant (9B) (AID 1645876); further: nearly all actives have a fitted effect of over 70% in size"}, "[2]": {"assay": "Primary qHTS for inhibitors of nuclear receptor binding SET domain protein 2 (NSD2) in an RCH-ACV wild type WT cells (2C) (AID 1645877); further: nearly all actives have a fitted effect of over 70% in size"}, "[3]": {"target": "Rap guanine nucleotide exchange factor 3 (Homo sapiens) (UniProt O95398)", "sequence (O95398 whole entry, looked up)": "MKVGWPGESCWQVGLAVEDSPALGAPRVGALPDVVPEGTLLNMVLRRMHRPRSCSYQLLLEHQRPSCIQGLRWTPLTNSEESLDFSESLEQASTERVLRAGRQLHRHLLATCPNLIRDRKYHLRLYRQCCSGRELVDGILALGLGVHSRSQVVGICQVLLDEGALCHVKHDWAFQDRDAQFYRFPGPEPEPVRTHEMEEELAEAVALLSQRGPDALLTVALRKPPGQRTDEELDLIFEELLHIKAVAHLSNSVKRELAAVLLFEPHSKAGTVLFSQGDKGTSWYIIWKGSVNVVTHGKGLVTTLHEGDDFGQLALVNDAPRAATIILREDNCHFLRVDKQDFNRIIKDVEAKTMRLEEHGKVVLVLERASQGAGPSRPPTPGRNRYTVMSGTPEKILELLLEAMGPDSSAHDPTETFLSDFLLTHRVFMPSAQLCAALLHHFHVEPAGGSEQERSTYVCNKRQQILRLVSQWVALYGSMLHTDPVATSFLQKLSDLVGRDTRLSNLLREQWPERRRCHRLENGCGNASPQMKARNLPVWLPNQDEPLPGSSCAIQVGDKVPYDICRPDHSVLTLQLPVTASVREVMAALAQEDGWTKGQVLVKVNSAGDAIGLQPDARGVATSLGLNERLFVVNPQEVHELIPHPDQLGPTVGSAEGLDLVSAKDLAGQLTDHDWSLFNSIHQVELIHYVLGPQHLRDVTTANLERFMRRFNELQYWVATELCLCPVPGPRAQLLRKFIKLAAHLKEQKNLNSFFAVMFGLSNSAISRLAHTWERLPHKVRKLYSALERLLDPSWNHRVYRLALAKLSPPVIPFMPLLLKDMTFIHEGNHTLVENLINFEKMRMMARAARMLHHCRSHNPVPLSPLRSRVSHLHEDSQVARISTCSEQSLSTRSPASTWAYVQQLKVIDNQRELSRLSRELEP", "assay": "Confirmatory qHTS for antagonist of cAMP-regulated guanine nucleotide exchange factor 3 (EPAC1) (AID 1645880); further: potency means the concentration at half of the fitted maximal effect; nearly all actives have a fitted effect of over 55% in size", "details": "EPAC1 Rap1B-BODIPY-GDP exchange, fluorescence", "in_short": "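Released BODIPY-GDP fluoresces less than Rap1-bound BODIPY-GDP; the signal is followed at 480/540 nm at 5-min intervals over 30 min, after 5 min at room temperature. Reactions contain 100 nM EPAC1, 250 nM RAP1B-BODIPY-GDP and 50 uM GDP; results are normalized to ATA and DMSO.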"}},
  "note": "Inconclusive results are not listed. Entries that show only a call come without a potency. Unmarked numbers belong to inactive results. Calls of active or inactive are those of the source. The call rests on the fitted dose curve; in most records, active means well fitted curve in the direction sought with a large enough effect; inconclusive means small, poorly fitted or top-dose-only effect, or another doubt; inactive means no such curve, though single readings can be large; an effect the other way counts as inactive or inconclusive.",
  "data": [
    {"molecule": "C=C1CC[C@H]2[C@@](C)(CCC(OC3OC(CO)C(O)C(O)C3O)[C@@]2(C)CO)C1C(=O)CC1=CCOC1=O", "note": "(stereo partly drawn)", "values": [
      {"measurement": "Potency", "setting": "[1]", "value": "inactive"},
      {"measurement": "Potency", "setting": "[2]", "value": "inactive"}
    ]},
    {"molecule": "C[C@@H]1[C@H]2[C@H](O[C@@H]3O[C@H](CO)[C@@H](O)[C@H](O)[C@H]3O)OC=C(C(=O)O)[C@H]2C[C@@H]1OC(=O)/C=C/c1ccc(O)cc1", "values": [
      {"measurement": "Potency", "setting": "[1]", "value": "inactive"},
      {"measurement": "Potency", "setting": "[2]", "value": "inactive"}
    ]},
    {"molecule": "CC(C)C1CCC(C(=O)N[C@@H](Cc2ccccc2)C(=O)O)CC1", "note": "(stereo partly drawn)", "values": [
      {"measurement": "Potency", "setting": "[1]", "value": "inactive"},
      {"measurement": "Potency", "setting": "[2]", "value": "inactive"}
    ]},
    {"molecule": "CC1OC(O[C@H]2CC[C@@]3(C)C(CC[C@]4(C)C3CC=C3C5CC(C)(C)CC[C@]5(C(=O)OC5OC(CO)C(OC6OCC(OC7OCC(O)C(O)C7O)C(O)C6O)C(O)C5O)CC[C@]34C)C2(C)C)C(O)C(O)C1OC1OC(CO)C(O)C(OC2OC(CO)C(O)C(O)C2O)C1O", "note": "(stereo partly drawn)", "values": [
      {"measurement": "activity change, negative = viability loss", "setting": "[1]", "value": "-12.9% [at 9.23 µM]"},
      {"measurement": "activity change, negative = cell killing", "setting": "[2]", "value": "-19.1% [at 9.23 µM]"}
    ]},
    {"molecule": "CC1CC2(O)OC(=O)C3=C2C(CCC3)[C@@]12C[C@@H](c1ccoc1)OC2=O", "note": "(stereo partly drawn)", "values": [
      {"measurement": "Potency", "setting": "[1]", "value": "inactive"},
      {"measurement": "Potency", "setting": "[2]", "value": "inactive"}
    ]},
    {"molecule": "CCc1nnc(NS(=O)(=O)c2ccc(NC(=S)NC(=O)/C=C/c3ccc(F)cc3)cc2)s1", "values": [
      {"measurement": "Potency", "setting": "[1]", "value": "inactive"},
      {"measurement": "Potency", "setting": "[2]", "value": "inactive"},
      {"measurement": "Potency", "setting": "[3]", "value": "37.9 µM (active)"}
    ]},
    {"molecule": "C=C[C@@]1(C)CCC2=C([C@H]1OC(C)=O)[C@H](OC(C)=O)CC1[C@](C)(C(=O)OC)CC[C@H](OC(C)=O)[C@]21C", "note": "(stereo partly drawn)", "values": [
      {"measurement": "Potency", "setting": "[1]", "value": "inactive"},
      {"measurement": "Potency", "setting": "[2]", "value": "inactive"}
    ]},
    {"molecule": "C[C@@H]1O[C@@H](O[C@H]2[C@H](OC(=O)[C@]34CCC(C)(C)C[C@H]3C3=CCC5[C@@]6(C)C[C@@H](O)[C@@H](O)[C@@](C)(CO)C6[C@H](O)C[C@@]5(C)[C@]3(C)CC4)OC[C@H](O)[C@@H]2O)[C@H](O)[C@H](O)[C@H]1O[C@@H]1OC[C@@H](O)[C@H](O[C@H]2O[C@H](C)[C@@H](O)[C@H](O)[C@@H]2O)[C@H]1O", "note": "(stereo partly drawn)", "values": [
      {"measurement": "activity change, negative = viability loss", "setting": "[1]", "value": "-2.76% [at 9.23 µM]"},
      {"measurement": "activity change, negative = cell killing", "setting": "[2]", "value": "-1.27% [at 9.23 µM]"}
    ]},
    {"molecule": "CC(=O)/C=C/C1(O)C(C)(C)CC(O)CC1(C)O", "note": "(stereo not drawn)", "values": [
      {"measurement": "Potency", "setting": "[1]", "value": "inactive"},
      {"measurement": "Potency", "setting": "[2]", "value": "inactive"}
    ]},
    {"molecule": "CCCCCOC(=O)Nc1nc(=O)n(C2O[C@H](C)[C@@H](O)[C@H]2O)cc1F", "note": "(stereo partly drawn)", "values": [
      {"measurement": "Potency", "setting": "[1]", "value": "inactive"},
      {"measurement": "Potency", "setting": "[2]", "value": "inactive"}
    ]},
    {"molecule": "O=C(O)CC1(O)C(=O)Nc2ccccc21", "note": "(stereo not drawn)", "values": [
      {"measurement": "Potency", "setting": "[1]", "value": "inactive"},
      {"measurement": "Potency", "setting": "[2]", "value": "inactive"}
    ]},
    {"molecule": "C=C1[C@H](OC(C)=O)[C@H]2[C@@H](OC(=O)c3ccccc3)[C@@H](C)C[C@]2(O)[C@@H](OC(C)=O)[C@H](C)/C=C/C(C)(C)C(=O)[C@H](OC(C)=O)[C@H]1OC(C)=O", "values": [
      {"measurement": "Potency", "setting": "[1]", "value": "inactive"},
      {"measurement": "Potency", "setting": "[2]", "value": "inactive"}
    ]},
    {"molecule": "Cc1c(O)cc2c(c1O)COC1(O)CCCOC21", "note": "(stereo not drawn)", "values": [
      {"measurement": "Potency", "setting": "[1]", "value": "inactive"},
      {"measurement": "Potency", "setting": "[2]", "value": "inactive"}
    ]},
    {"molecule": "CC(NC(=O)CC(=O)O)C(=O)Nc1ccccc1C(N)=O", "note": "(stereo not drawn)", "values": [
      {"measurement": "Potency", "setting": "[1]", "value": "inactive"},
      {"measurement": "Potency", "setting": "[2]", "value": "inactive"}
    ]},
    {"molecule": "COc1cc(C2CC(=O)Nc3c2cc(Br)c2ccccc32)cc(OC)c1OC", "note": "(stereo not drawn)", "values": [
      {"measurement": "Potency", "setting": "[1]", "value": "inactive"},
      {"measurement": "Potency", "setting": "[2]", "value": "inactive"}
    ]},
    {"molecule": "Cc1c(NC(=O)N2CCOCC2)ccc2c1c1ccccc1n2C(C)C", "values": [
      {"measurement": "Potency", "setting": "[1]", "value": "inactive"},
      {"measurement": "Potency", "setting": "[2]", "value": "inactive"}
    ]},
    {"molecule": "CCC(C)C(C(=O)O)N1Cc2c(OCC=C(C)C)c(C)c(OC)c(C(=O)O)c2C1=O", "note": "(stereo not drawn)", "values": [
      {"measurement": "Potency", "setting": "[1]", "value": "inactive"},
      {"measurement": "Potency", "setting": "[2]", "value": "inactive"}
    ]},
    {"molecule": "O=C(/C=C/c1ccccc1)OC[C@H]1O[C@@H](OC(=O)c2cc(O)c(O)c(O)c2)[C@H](O)[C@@H](O)[C@@H]1O", "values": [
      {"measurement": "Potency", "setting": "[1]", "value": "inactive"},
      {"measurement": "Potency", "setting": "[2]", "value": "inactive"}
    ]},
    {"molecule": "CC(C)[C@@H](C(=O)O)N1Cc2c(cc(O)c3c2O[C@]2(C3)[C@H](C)CCC3C(C)(C)[C@H](O)[C@H](O)C[C@@]32C)C1=O", "note": "(stereo partly drawn)", "values": [
      {"measurement": "Potency", "setting": "[1]", "value": "inactive"},
      {"measurement": "Potency", "setting": "[2]", "value": "inactive"}
    ]},
    {"molecule": "COc1c(C)c(OCC(O)C(C)(C)O)cc2c1CNC2=O", "note": "(stereo not drawn)", "values": [
      {"measurement": "Potency", "setting": "[1]", "value": "inactive"},
      {"measurement": "Potency", "setting": "[2]", "value": "inactive"}
    ]},
    {"molecule": "CC1(C)C2CC[C@@]34CC(CC[C@H]3[C@]2(C)CC[C@@H]1O[C@@H]1O[C@H](CO)[C@@H](O)[C@H](O)[C@H]1O)[C@](C)(O)C4", "note": "(stereo partly drawn)", "values": [
      {"measurement": "Potency", "setting": "[1]", "value": "inactive"},
      {"measurement": "Potency", "setting": "[2]", "value": "inactive"}
    ]},
    {"molecule": "CC1=CC(=O)CC(C)(C)[C@@]1(O)/C=C/C(C)O[C@@H]1O[C@H](CO)[C@@H](O)[C@H](O)[C@H]1O", "note": "(stereo partly drawn)", "values": [
      {"measurement": "Potency", "setting": "[1]", "value": "inactive"},
      {"measurement": "Potency", "setting": "[2]", "value": "inactive"}
    ]},
    {"molecule": "COc1cc(C)c(C(=O)O[C@@H]2[C@H](O)[C@@H](CO)O[C@H]2n2ccc(=O)[nH]c2=O)c(OC)c1", "values": [
      {"measurement": "Potency", "setting": "[1]", "value": "inactive"},
      {"measurement": "Potency", "setting": "[2]", "value": "inactive"}
    ]},
    {"molecule": "C=C1C(=O)OC[C@H]2C(C(=O)O)=CC3CC(C)(C)C[C@@]132", "note": "(stereo partly drawn)", "values": [
      {"measurement": "Potency", "setting": "[1]", "value": "inactive"},
      {"measurement": "Potency", "setting": "[2]", "value": "inactive"}
    ]},
    {"molecule": "COc1ccc(CCC(=O)c2c(O)cc(O[C@@H]3O[C@H](CO)[C@@H](O)[C@H](O)[C@H]3O[C@@H]3O[C@@H](C)[C@H](O)[C@@H](O)[C@H]3O)cc2O)cc1O", "values": [
      {"measurement": "Potency", "setting": "[1]", "value": "inactive"},
      {"measurement": "Potency", "setting": "[2]", "value": "inactive"}
    ]},
    {"molecule": "N=C(N)c1ccc2nc(-c3cc(CC(=O)NC(CC(=O)O)C(=O)O)cc(-c4cc(S(N)(=O)=O)ccc4O)c3O)[nH]c2c1", "note": "(stereo not drawn)", "values": [
      {"measurement": "Potency", "setting": "[1]", "value": "inactive"},
      {"measurement": "Potency", "setting": "[2]", "value": "inactive"}
    ]}
  ]
}
